Only some compounds are listed: those with a hit (about 11% of all), similar ones and a draw of the others.
OTUD3 inh = inhibitors of human OTUD3 deubiquitinase. OTU domain-containing protein 3 (Homo sapiens), Q5T2D3. AID 1645858, 2021. 47,000 compounds, 0.7% hits. purified OTUD3, Ub-rhodamine fluorescence, 2 h. inhibition, % at 25 µM
USP28 block = inhibitors of human USP28 deubiquitinase | Ubiquitin carboxyl-terminal hydrolase 28 (Homo sapiens), Q96RU2 | inhibition, % at 25 µM | AID 1645857, 2021 | 47,000 compounds, 3% hits | purified USP28, Ub-rhodamine cleavage fluorescence, 30 min
USP17 inh = inhibitors of human USP17 deubiquitinase | AID 1645855, 2021 | purified USP17, Ub-rhodamine cleavage fluorescence, 3 h | 47,000 compounds, 6.5% hits | inhibition, % at 50 µM
USP30 block = inhibitors of human USP30 deubiquitinase; purified USP30, Ub-rhodamine cleavage fluorescence; inhibition, % at 25 µM; 47,000 compounds, 5.3% hits; AID 1645860, 2021
* = called active by the depositor; i = inactive; nt = not tested or not shown. Cut-off read from the data, not from the text of the source: active = inhibition above about 30%; inactive = the rest.

SMILES	OTUD3 inh	USP28 block	USP17 inh	USP30 block
O=C(Cn1cc(-c2nnco2)c2ccccc21)NC1CCCCCC1	2.0	-6.0	38.3*	-8.8
Cc1ccc([C@H]2C[C@@H](O)[C@@H](O)[C@@H]2NC(=O)c2ccccc2)cc1	4.6	3.5	22.6	36.9*
Cc1cc2ccccc2n1CCNS(=O)(=O)c1ccc([N+](=O)[O-])cc1	-16.9	15.0	16.8	-63.0
CC(C)Cc1nc2sc3c(NC4CCCCC4)ncnc3c2c2c1CCC2	-3.7	-8.2	-8.1	-8.5
O=C(Cn1cnc2cc([N+](=O)[O-])ccc2c1=O)Nc1ccc2c(c1)OCCO2	-12.6	13.7	-2.7	-25.9
O=S(=O)(Nc1nc(-c2ccco2)c(-c2ccco2)s1)c1ccc(F)cc1F	-24.0	-28.8	-17.4	-420.7
Cc1cc2nc(-c3ccc(SCc4ccccn4)nc3)[nH]c2cc1C	-9.1	23.8	57.0*	26.1
Cc1ccc(-c2cc3c(=O)n(Cc4noc(CN5CCCCC5)n4)ccn3n2)cc1	-12.0	-2.4	3.8	-0.2
CCOc1ccc(-n2nnnc2-c2ccccn2)cc1	16.6	10.3	5.3	30.6*
Cc1nn2c(CNC(=O)c3cc(F)ccc3Cl)c(C)nc2s1	0.6	-5.1	-3.1	0.7
O=C(CN(c1ccc(F)cc1)S(=O)(=O)c1ccccc1)N1CCC(Cc2ccccc2)CC1	9.9	10.9	3.5	23.8
COc1ccc(C(=O)Nc2sc3c(c2C(=O)NCc2cccnc2)CCCC3)cc1	40.2*	26.5	66.5*	13.9
COc1ccc(COc2ncnc3cc(Cl)ccc23)cc1	2.9	48.5*	11.6	14.0
c1cncc(-c2cnc3sc(NC4CCCCC4)nn23)c1	10.9	11.7	34.6*	24.6
Cc1ccccc1NC(=O)CCN1C(=O)c2cccnc2Sc2ccccc21	15.7	9.2	11.7	37.6*
CC(C)=CCC/C(C)=C/CC/C(C)=C/Cc1c(C)[nH]c2ccccc2c1=O	8.0	6.9	8.4	-0.5
Cc1ccc2c(c1)C(C)(C)C1(/C=C/c3ccco3)NC(=O)CN21 (centres undefined)	-67.1	-26.9	-16.9	-366.7
Cc1cccc(NC(=O)Cn2c(C)nc3c(c2=O)CCN(Cc2ccccc2)C3)c1C	-15.2	-0.2	30.0*	-1.9
Cc1cc(C(=O)N[C@H]2[C@H](O)[C@H](O)C[C@@H]2c2ccccc2)c(C)o1	-2.1	-0.1	1.1	-11.6
O=C1OC(C(=O)Nc2nc3c(ccc4ccccc43)s2)Cc2ccccc21 (centres undefined)	14.7	5.7	39.0*	9.3
CCc1nc2sc(C(C)C)nn2c1S(=O)(=O)N1CCCCCC1	15.5	10.2	-30.5	35.6*
Cc1ccccc1C(=O)Nc1ccc(Oc2ccc(C(C)(C)C)cc2)nc1	2.0	11.7	6.3	1.5
Cc1nc2ccccc2c(-c2ccccc2)c1C(=O)Nc1ccccc1	6.2	15.9	8.3	38.4*
Cc1ccc2occ(CC(=O)Nc3ccc(S(=O)(=O)N4CCCCC4)cc3)c2c1	-6.9	-0.5	-6.2	-72.0
CC1=C(c2ccc(F)cc2)S(=O)(=O)NC1=NCC(=O)Nc1ccc(F)cc1F	1.1	2.0	35.7*	54.2*
SMILES	OTUD3 inh	USP28 block	USP17 inh	USP30 block
Cc1nc2nc(NCc3ccc(Cl)cc3)[nH]n2c(=O)c1CCC(=O)N1CCCCC1C (centres undefined)	6.0	-0.2	3.6	4.0
COc1cccc(N2CCN(C(=O)c3cc(NC(C)=O)cc4nc(C)ccc34)CC2)c1	-199.4	-256.7	-172.2	i
COc1ccc(-c2cc(-c3nnc(COC(=O)CC4CCCC4)o3)c3ccccc3n2)cc1OC	-3.9	-4.1	2.7	-48.4
NC(=O)c1cc(NC(=O)c2ccc3ccccc3c2)cc(C(N)=O)c1	6.6	57.2*	65.6*	66.4*
CCCc1nc2sc3c(NC4CCCCC4)ncnc3c2c2c1CCC2	5.4	74.8*	11.6	23.0
CCOC(=O)c1cnc(C(F)(F)F)nc1Sc1n[nH]c(-c2cccs2)n1	8.9	-4.6	85.8*	4.7
Cc1cccc(Cn2cc(C(=O)O)c3ccccc3c2=O)c1	0.0	8.1	-4.8	-3.8
O=[N+]([O-])c1ccc(S(=O)(=O)CC(CN2CCCC2)N2CCCC2)cc1 (centres undefined)	-20.4	-20.9	-38.2	-67.9
CNC(=O)c1cc2c(nc1NCC(C)C)CCN(C)CC2	8.8	6.7	-5.8	-49.4
O=C(c1ccc(Cl)cc1)N1CCCn2nnc(Cn3ccnc3)c2C1	8.7	7.1	1.1	-315.1
CCC1=C(c2ccc(C)cc2)S(=O)(=O)NC1=NCC(=O)NCc1cccc(C)c1	14.1	19.8	43.7*	14.9
O=C(C[C@@H]1CCN2C[C@@H]1CCCOc1ccccc1CN(C(=O)c1cccnc1)CC2=O)N1CCOCC1	7.3	85.9*	77.9*	92.3*

Source: PubChem (Buhrlage Lab, Dana-Farber Cancer Institute and Novartis Institutes for BioMedical Research (Cambridge, Mass))
